# Compounds with a hit are over-represented: about 6.7% of the library has one in this group of screens.
# GDH-TPI inh = counter-screen for M. tuberculosis FBA inhibitors: GDH-TPI coupled enzymes; GDH-TPI coupled enzyme counterscreen, NADH absorbance; hit rate 1.2% among 360,000; inhibition, % at 4.8 µM; AID 588335; in the data active = inhibition above about 30%;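 note: 0% = DMSO wells and 100% = wells lacking the enzyme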
# BoNT-F LC inh = inhibitors of Botulinum neurotoxin F light chain protease; Multiplex microsphere protease cleavage assay, flow cytometry; hit rate 0.22% among 360,000; inhibition, % at 10 µM; in the data active = inhibition above about 35%, passing the limit was not always enough; inconclusive = no clear call, values can overlap the other calls; note: plate controls were buffer without enzyme for full effect and enzyme alone for no effect
# BoNT A protease = blocks Botulinum neurotoxin A light chain protease | multiplex microsphere protease substrate cleavage, flow cytometry | inhibition, % at 10 µM | hit rate 0.17% among 360,000; note: plate controls were buffer without enzyme for full effect and enzyme alone for no effect
# Mtb FBA inh = Mtb fructose-bisphosphate aldolase inhibition. hit rate 2.3% among 360,000. purified M. tuberculosis FBA, fluorescence read-out. inhibition, % at 1 µM. P9WQA3; in the data active = inhibition above about 27%;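 note: 0% = vehicle and 100% = reference inhibitor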
# Target sequence (P9WQA3 whole entry, looked up): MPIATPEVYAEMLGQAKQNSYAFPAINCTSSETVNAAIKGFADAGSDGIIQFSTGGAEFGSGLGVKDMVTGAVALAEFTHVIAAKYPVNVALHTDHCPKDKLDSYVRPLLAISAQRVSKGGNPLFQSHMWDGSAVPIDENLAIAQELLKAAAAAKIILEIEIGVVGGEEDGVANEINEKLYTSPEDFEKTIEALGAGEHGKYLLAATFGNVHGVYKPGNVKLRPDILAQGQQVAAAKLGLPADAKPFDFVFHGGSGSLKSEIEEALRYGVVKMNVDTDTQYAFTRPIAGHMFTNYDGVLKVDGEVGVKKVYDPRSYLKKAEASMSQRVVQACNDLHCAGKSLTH
# Autofluor counter = compound fluorescence in toxin protease inhibitor counterscreen | compound autofluorescence counterscreen, microsphere flow cytometry; stronger effect = higher value | fluorescence intensity (concentration not given with the values) | hit rate 3.1% among 360,000 | AID 624483; in the data active = fluorescence intensity above about 16000; inconclusive = no clear call, values can overlap the other calls
# Anthrax LF inh2 = blocks Bacillus anthracis lethal factor protease. P15917. multiplex microsphere protease cleavage assay, LF. inhibition, % at 10 µM. hit rate 0.12% among 360,000. AID 588501; note: plate controls were buffer without enzyme for full effect and enzyme alone for no effect
# * = called active by the depositor; u = inconclusive; x = no result given; + = active, no number. Cut-off read from the data, not from the text of the source, unless noted: active = inhibition above about 30%; inconclusive = no clear call, values can overlap the other calls; inactive = below that.
SMILES,GDH-TPI inh,BoNT-F LC inh,BoNT A protease,Mtb FBA inh,Autofluor counter,Anthrax LF inh2
O=c1c2ccccc2nnn1CSc1ccc2c(c1)OCCO2,3.3,6.0,1.4,152.4*,3580,-0.1
Cc1cc(C(F)(F)F)nn1Cc1n[nH]c(=S)n1-c1ccc(Cl)cc1,-16.8,1.0,0.5,1.0,19410*,2.8
C=CCn1c(SCCN2CCCCC2)nc2c1c(=O)[nH]c(=O)n2C,9.6,-1.7,-0.5,3.7,4865,-4.2
Cc1ccc(/C=N/NC(=S)NCCc2ccccc2)s1,7.0,-5.9,-1.3,0.2,4496,-2.6
Cc1cc(=O)oc2c(CN3CC(C)OC(C)C3)c(O)c(Cl)cc12 (stereo not drawn),-2.9,-3.4,0.4,+,2606,-2.3
COc1cc(/C=N/NC(=O)c2cc(-c3ccccc3Cl)nc3ccccc23)cc(OC)c1O,38.5*,u,-1.3,-1.9,4578,-6.2
C/C(=N\NC(=O)c1cc(-c2cccc(OC(C)C)c2)nc2ccccc12)c1cccnc1,9.8,-2.1,0.0,2.0,5575,-5.7
Cc1[nH]c2ccccc2c1C(=O)COC(=O)Cn1c(C(F)(F)F)nc2ccccc21,6.6,-4.1,0.2,-5.6,2691,-0.6
CC(C)CCN1C(=O)CCC1(C)C(=O)NC1CCCCCCC1 (stereo not drawn),3.1,-0.9,-0.3,0.6,23125*,-1.0
Nc1ccc(Cl)c(Cl)c1,2.7,-2.6,-0.4,3.2,4310,-0.8
COC(=O)CSc1nc2sc3c(c2c(=O)n1-c1ccc(OC)cc1)CCN(C)C3,19.7,-3.5,6.7,4.5,3922,-2.7
CN(C)c1cc(C(F)(F)F)nc(-c2ccccn2)n1,5.8,-1.8,-0.4,3.7,16157*,-2.7
CCOc1cc(N2CCOCC2)c(OCC)cc1NC(=O)COc1ncnc2ccccc12,-4.5,-3.9,-1.2,0.7,19880*,-5.6
CSc1nc(C)cc(OCC(=O)n2nc(C)cc2C)n1,4.2,0.1,u,0.3,23438*,-4.6
Cc1cccc(NC(=O)c2ccc(Cn3cc(C(F)(F)F)ccc3=O)cc2)c1,3.6,-0.3,-1.0,-1.4,16900*,-1.7
O=S(=O)(c1ccccc1)c1cnc(-c2cccnc2)nc1-c1ccc(Cl)c(Cl)c1,-9.7,10.8,9.2,1.4,17469*,-20.9
Cc1ccc(NC(=S)NCCCN2CCOCC2)cc1C,-3.7,-1.9,-0.4,-0.6,4354,2.6
CC(=O)Nc1ccc2nc(-c3ccc(Br)o3)[nH]c2c1,28.7,-3.4,-0.1,3.4,2067,-1.5
O=C(CCCn1c(SCC(=O)NCCc2ccccc2)nc2ccccc2c1=O)NCC1CCCO1 (stereo not drawn),0.6,-4.6,0.1,2.5,3293,0.5
Cc1ccc(NC(=S)NCCN2CCOCC2)cc1C,-8.6,-4.6,-2.0,-3.9,20237*,1.9
COc1cccc(CN(C(=O)c2cnccn2)C(C(=O)NC2CCCCC2)c2cc(OC)c(OC)c(OC)c2)c1 (stereo not drawn),-0.8,6.3,2.2,2.8,5476,-1.7
O=C(N/N=C/c1cccs1)c1ccc2nc[nH]c2c1,16.7,-7.5,-1.2,-1.6,4498,-0.8
C=CCNC(=O)CCCc1ccccc1,-7.6,-2.2,-0.2,0.9,23759*,-1.4
COCCn1c(-c2ccco2)nc2nc3ccccc3nc21,36.8*,-7.6,1.0,+,2588,1.3
Cc1noc(C)c1S(=O)(=O)N1CCCC(C(=O)NC2CCCCC2)C1 (stereo not drawn),0.7,1.8,-0.7,1.1,12700,-2.9
SMILES,GDH-TPI inh,BoNT-F LC inh,BoNT A protease,Mtb FBA inh,Autofluor counter,Anthrax LF inh2
O=C(c1cc2ccccc2oc1=O)N(Cc1cccs1)Cc1ccccc1Cl,8.2,-12.8,-1.2,2.8,3574,-0.8
CC1=C(C(=O)OCc2ccccc2)C(c2ccc([N+](=O)[O-])cc2)NC(=O)N1 (stereo not drawn),16.4,-1.7,-3.5,-1.4,3793,-5.0
COc1ccccc1-c1coc2c(CN3CCN(C)CC3)c(O)ccc2c1=O,21.9,7.6,0.8,131.9*,4075,0.3
Cc1ccc(CNc2ncnc3c2cnn3-c2ccccc2)cc1,0.6,-1.3,-1.5,-3.9,16965*,1.4
COc1ccc(CCN(C)C(=S)Nc2cccc(C)c2)cc1OC,-4.6,30.9,9.2,-1.4,4945,12.0
O=C1CCCN1CN(C(=O)c1ccc2c(c1)OCO2)c1cccc(Cl)c1,-2.2,10.1,1.1,0.9,9226,11.0
CNc1oc(-c2ccc(C)cc2)nc1P(=O)(c1ccccc1)c1ccccc1,17.2,19.4,1.7,-1.5,4078,5.8
CC(C)[C@H](NC(=O)N1CCn2c1nc1ccccc12)C(=O)NCc1ccco1,1.7,2.5,2.1,-2.7,4964,-1.1
Cc1cc2c(s1)NC(=O)CN=C2c1cccs1,6.8,-0.1,u,-3.0,19677*,-0.6
O=C(N/N=C/c1cn(-c2ccccc2)nc1-c1cc2ccccc2o1)c1ccccc1Br,30.9*,-19.1,-1.7,2.5,2533,-0.7
CC(C)CCN1CCN(Cc2cc3ccccc3[nH]2)CC1CCO (stereo not drawn),-0.5,-34.0,-0.6,1.4,4503,-5.5
CCC(=O)N1CCN(c2ccc(Cl)cc2NC(=O)c2ccc(N3CCCC3)c([N+](=O)[O-])c2)CC1,0.6,3.6,4.7,-2.9,18754*,-7.9
O=C(N/N=C/C(Br)=C\c1ccccc1)c1cccs1,30.6*,x,x,-0.1,x,x
COC(=O)c1ccc2c(=O)[nH]c(CN3c4ccccc4CC3C)nc2c1 (stereo not drawn),13.6,-2.2,u,-1.6,19519*,-6.7
Clc1ccc(OCc2nc(-c3ccccn3)n[nH]2)cc1,3.6,-1.2,0.4,-0.8,19968*,-2.2
Cc1ccc2c(c1)C(c1ccccc1)=NCC(=O)N2C,0.0,-2.3,0.2,0.6,4176,0.5
COc1ccc(OC)c(C2C(C#N)=C(N)Oc3c2c(C)nn3-c2cccc(Cl)c2)c1 (stereo not drawn),9.8,3.8,u,0.7,20225*,-0.2
Cc1ccc(NC(=O)NCc2cccnc2)cc1,8.8,-3.4,-3.9,2.0,6340,-2.0
Cc1cc(NC(=O)CSc2nc(N)c(NC(=O)c3ccc(F)c(F)c3)c(=O)[nH]2)no1,-6.0,-8.2,-2.2,-1.5,6744,-3.2
Cc1ccc(Cn2c(=S)[nH]c3ccc(N4CCOCC4)cc3c2=O)o1,16.4,-5.7,0.0,3.0,5817,-0.3
O=c1[nH]c2ccc(S(=O)(=O)N3CCN(Cc4ccccc4)CC3)cc2[nH]c1=O,9.2,-3.9,-2.6,8.0,21331*,-0.7
COc1ccc(-c2ccc(SCC(=O)NCc3ccco3)nn2)cc1,6.8,-3.5,-1.7,2.8,24470*,-1.7
O=C(NCCCN1CCOCC1)/C(=C/c1ccc(-c2cccc([N+](=O)[O-])c2)o1)NC(=O)c1ccccc1,39.8*,3.6,0.4,-3.8,3431,-0.5
CCOC(=O)C(=CNc1ccc(N2CCOCC2)cc1)C(=O)OCC,63.3*,u,0.3,-2.9,4207,-3.5

# Source: PubChem
